# Measured values published in the supplement of paper PMC6658780.
# Structures can show the parent of a compound that is named as a salt. ± gives the standard deviation of the averaged measurements.
# Tested on: Escherichia coli ATCC BAA-2469
# Test: percent growth inhibition of drug + antibiotic vs DMSO control; higher = more growth inhibition
# Procedure: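 Prestwick drugs tested at 20 uM and 7 uM with an antibiotic at 0.125x MIC (16 mg/L when MIC >128 mg/L) against E. coli ATCC BAA-2469 (NDM-1) in CAMHB, 384-well plates, duplicate runs. Percent growth inhibition was computed from OD600 (24 h minus 0 h) relative to DMSO wells. Drug + DMSO-only wells are also given. […]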
# [1] = antibiotic (0.125x MIC): ciprofloxacin, 7 µM
# [2] = antibiotic (0.125x MIC): ciprofloxacin, 20 µM
# [3] = antibiotic (0.125x MIC): gentamicin, 7 µM
# [4] = antibiotic (0.125x MIC): gentamicin, 20 µM
# [5] = antibiotic (0.125x MIC): meropenem, 7 µM
# [6] = antibiotic (0.125x MIC): meropenem, 20 µM
SMILES,percent growth inhibition [1],percent growth inhibition [2],percent growth inhibition [3],percent growth inhibition [4],percent growth inhibition [5],percent growth inhibition [6]
O=C(N[C@H](CO)[C@H](O)c1ccc([N+](=O)[O-])cc1)C(Cl)Cl [Chloramphenicol],18.4 ± 4.5%,92.4 ± 9.2%,38.6 ± 9.3%,102 ± 3.6%,40.2 ± 7%,89.3 ± 10%
CC(=O)OC[C@H]1O[C@@H]([S-])[C@H](OC(C)=O)[C@@H](OC(C)=O)[C@@H]1OC(C)=O.CCP(CC)CC.[Au+] [Auranofin],9.1 ± 0.77%,19.5 ± 6.6%,–,–,7.8 ± 5.3%,19.3 ± 14%
Oc1c(I)cc(Cl)c2cccnc12 [Clioquinol],7.92 ± 1.7%,61.08 ± 0.34%,12.9 ± 5.2%,88.9 ± 10%,7.81 ± 2.7%,–
CN(C)c1ccc(O)c2c1C[C@H]1C[C@H]3[C@H](N(C)C)C(O)=C(C(N)=O)C(=O)[C@@]3(O)C(O)=C1C2=O [Minocycline hydrochloride],36.9 ± 6.3%,101 ± 3.3%,38.6 ± 5.5%,84.6 ± 15%,–,–
CC(C)(C)C(=O)OCOC(=O)[C@@H]1N2C(=O)[C@@H](/N=C/N3CCCCCC3)[C@H]2SC1(C)C [Pivmecillinam hydrochloride],2.89 ± 3.3%,–,–,–,–,–
OC(CCN1CCCC1)(c1ccccc1)C1CCCCC1 (configuration not stated) [Procyclidine hydrochloride],10.9 ± 16%,8.13 ± 9.2%,–,–,–,–
Nc1nc(F)nc2c1ncn2[C@@H]1O[C@H](CO)[C@@H](O)[C@@H]1O [Fludarabine],36.5 ± 11%,58.8 ± 3.8%,31.6 ± 1.3%,65.8 ± 12%,28.2 ± 5.7%,64.4 ± 8%
C[C@H]1[C@H](NC(=O)/C(=N\OC(C)(C)C(=O)O)c2csc(N)n2)C(=O)N1S(=O)(=O)O [Aztreonam],0.0872 ± 14%,–,24.6 ± 5.5%,81.2 ± 19%,14.9 ± 16%,–
O=C1OCCN1/N=C/c1ccc([N+](=O)[O-])o1 [Furazolidone],–,102 ± 2.7%,–,113 ± 20%,–,113 ± 20%
CCCCNc1c(C(=O)OCC)c(C)nc2c1cnn2CC [Tracazolate hydrochloride],–,–,0.683 ± 0.77%,–,–,–
OCCN1CCN(CCCN2c3ccccc3Sc3ccc(C(F)(F)F)cc32)CC1 [Fluphenazine dihydrochloride],–,–,1.67 ± 0.74%,–,–,–
CCCCCCCCNC(C)C(O)c1ccc(SC(C)C)cc1 (configuration not stated) [Suloctidil],–,–,–,–,1.25 ± 3.5%,–
CS(=O)(=O)c1ccc([C@@H](O)[C@@H](CO)NC(=O)C(Cl)Cl)cc1 [Thiamphenicol],–,–,–,–,7.39 ± 2.1%,30.4 ± 14%
CC[C@H]1OC(=O)[C@H](C)[C@@H](O[C@H]2C[C@@](C)(OC)[C@@H](O)[C@H](C)O2)[C@H](C)[C@@H](O[C@@H]2O[C@H](C)C[C@H](N(C)C)[C@H]2O)[C@](C)(O)C[C@@H](C)CN(C)[C@H](C)[C@@H](O)[C@]1(C)O [Azithromycin],–,–,–,–,20.7 ± 7.2%,50.1 ± 20%
